Drawing on PubChem BioAssay AID488899 (Broad Institute, 2010), this text covers inhibition for 96 molecules.

About 2,800 (0.85%) of roughly 330,000 compounds were called active. For the sample, actives were picked, then their nearest neighbours and some compounds at random. A number with no mark means an inactive call.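 Rule for the calls: active = mean inhibition across replicates of 60% or more, whatever share of single replicates reaches that level; inconclusive = some that reach 60%, reason not given; inactive = mean inhibition across replicates below 60%.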

The nature of this test: inhibitors of MITF-dependent TRPM1 promoter reporter, primary screen, cell-based, SK-MEL-5, single point, luciferase (AID 488899). Conditions: SK-MEL-5 TRPM1 promoter luciferase, 24 h; at 12.5 µM; active compounds read high.
As usually defined, the inhibition is the change of the read-out against control, counted positive when it falls. Take `COC(=O)C1CCN(CC(N)=O)CC1`: the inhibition is -7.19%.
To `CC(C)C[C@@H](NC(=O)[C@H]1CCCN1C(=O)Cc1ccccc1)C(N)=O` belongs 0.4%.
To `CSc1ccccc1NC(=O)c1cnc2sc(C)cn2c1=O` belongs -128%; to `CN(O)C(=S)c1ccccc1`, 82% (active).
As to `C/C(CC(=O)NCc1ccc(Cl)cc1)=N\NC(=O)COc1ccc(C)cc1Br`, the inhibition is 40.1%.
For the molecule `O=C(CCc1ccccc1Cl)Nc1ccc(S(=O)(=O)Nc2nccs2)cc1`, the inhibition is 12.4%.
For `COc1ccc(-c2cc(C(=O)NC(Cc3c[nH]c4ccccc34)C(=O)O)c(C)o2)cc1OC` (stereo unspecified), the inhibition was 9.33%.
To `C=CCn1cc(C(=O)NCc2ccc(Cl)cc2)c(=O)c2cc(S(=O)(=O)N(CC)CC)ccc21` belongs -5.87%; to `CN(C)CCN=c1cc(-c2ccccc2)oc2ccc(Cl)cc12`, -36.2%.
With `Cc1n[nH]c(=O)c2c1nnn2Cc1ccc(F)cc1`, the inhibition was 0.048%.
With `COC(=O)Cn1cc(/C=C/[N+](=O)[O-])c2ccccc21`, the inhibition was 1.38%.
To `O=C(C[C@H]1C[C@H](C(=O)N2CCOCC2)[C@@]2(CCC3CCCC3)c3[nH]c4ccc(Cl)cc4c3CCN2C1=O)NCc1ccco1` belongs 21.2%; to `COc1ccc(C2NC(=O)C(=O)/C2=C(\O)c2ccc(Cl)cc2)cc1OC` (stereo unspecified), -6.72%; to `CCOC(=O)CCC(NC(=O)c1ccc(CNc2nc3cc(C(F)(F)F)ccc3nc2C(=O)OCC)cc1)C(=O)OCC` (stereo unspecified), 3.92%.
To `COC(=O)Cc1[nH]n(-c2nc3ccccc3s2)c(=O)c1C(C)=Nc1ccc(OC)cc1` belongs 95.4% (active); to `O=C(CCCCCCCC(=O)N1CCCCC1)N1CCCCC1`, 0.359%; to `COc1ccccc1-c1nnc2n1N=C(c1ccc(OC(F)F)c(OCC3CC3)c1)CS2`, -4.86%.
Take `COc1ccc(C(=O)NCC(c2ccco2)N2CCc3ccccc32)cc1OC` (stereo unspecified): the inhibition is 5.95%.
Regarding `Cc1cccc(-n2ncc(Cl)c(Cl)c2=O)c1`, the inhibition is 72.1% (active).
As for `CC1(C)C2CCC1(C)C(OC(=O)c1ccc(O)cc1)C2` (stereo unspecified), the inhibition was -0.433%.
In the case of `CC(=O)N(C1=C(Cl)C(=O)c2ccccc2C1=O)c1ccc(C(=O)O)cc1`, the inhibition was 11.6%.
As for `CC(C)OC(=O)CN1CCN(c2ccc(Cl)cc2)CC1`, the inhibition was -22.1%.
The value for `CSc1ncc(Cl)c(C(=O)Nc2cc(C)ccc2C)n1` was 18.6%; that for `CCOC(=O)N1CCN(c2c(NCCCN3CCCC(C)C3)c(=O)c2=O)CC1` (stereo unspecified) was -5.22%; that for `COc1cc(C(=O)N2CCN(C3CCC(C)CC3)CC2)cc(OC)c1OC` (stereo unspecified) was -0.962%.
The value for `O=C(Cn1cnc2ccccc2c1=O)NCC1COc2ccccc2O1` (stereo unspecified) was -4.59%.
To `CCOc1cc(/C=C(/C#N)c2ccc(Cl)cc2)cc(Cl)c1OCC(=O)O` belongs 98.2% (active).
For `CCc1ccc(CNC(=O)C2CCN(c3nnc(C)c4c(C)n(-c5ccc(C)cc5)nc34)CC2)cc1`, the inhibition was 96.1% (active).
In the case of `COc1cc(OC)cc(C(=O)N[C@H](C(=O)Nc2nc3ccccc3[nH]2)C(C)C)c1`, the inhibition is 71% (active).
Turning to `CS(=O)(=O)c1ccc2nnn(OCC(=O)Nc3cccc(C#N)c3)c2c1`, the inhibition was 10.8%.
On to `C#CCOCCOCCOCCNc1nc(N2CCOCC2)nc(N2CCN(C(=O)[C@H](Cc3ccc(O)cc3)n3cc(CCO)nn3)CC2)n1`, for which the inhibition was 4.74%.
The value for `Nc1ccc2[nH]c(=S)sc2c1` was -7.16%.
To `CCCN(CCC)S(=O)(=O)c1ccc(C(=O)NNC(=O)c2cc(OC)c(OC)c(OC)c2)cc1` belongs 4.09%; to `Cc1nc(N)nc(Cl)c1CCC1OCCO1`, -7.11%.
Take `O=c1[nH]c(NCCO)nnc1Cc1ccc(Cl)cc1`: the inhibition was 5.61%.
Turning to `Cc1ccc(C)c(S(=O)(=O)N(C)c2ccc(OC(=O)C3CCN(C(=O)c4ccc(F)cc4)CC3)cc2)c1`, the inhibition is -0.817%.
The value for `Cc1ccc(-c2cn3cc(C)ccc3n2)cc1` was 93.3% (active).
As to `CCCOc1cccc(C(=O)Nc2nnn(CCC)n2)c1`, the inhibition is -31.2%.
As for `COc1cc(OC)cc(-c2c(-c3cccs3)c3cc(-c4ccc(OC)cc4F)ccc3n2C)c1`, the inhibition was 13.6%.
Regarding `COc1cc([N+](=O)[O-])ccc1NC(=O)COC(=O)CCOc1ccc(C)cc1`, the inhibition is 8.46%.
`CC(Oc1ccc(Br)cc1)C(=O)NC1CCCCCC1` (stereo unspecified): the inhibition is -16.6%.
To `COc1ccccc1NC(=O)CCCc1c[nH]c2ccccc12` belongs -1.28%; to `COc1cccc2sc(N(CCCN(C)C)C(=O)C(c3ccccc3)c3ccccc3)nc12`, 71.9% (active); to `CCOc1ccc(C(=O)NC(=S)Nc2ccc(N3CCOCC3)c(Cl)c2)cc1[N+](=O)[O-]`, 6.29%.
To `CC(C)Cn1c(CCC(=O)O)ccc1-c1cccs1` belongs 7.94%.
The value for `Cc1cccc(C=CC(=O)c2ccc(Cl)cc2)c1` was -37.5%; that for `CCOc1ccc(CCNC(=O)COC(=O)C2CCN(S(=O)(=O)c3ccccc3)CC2)cc1OCC` was 9.54%.
As to `CC(C)OCCCNC(=O)CN1C(=O)/C(=C/c2ccccc2F)Oc2ccccc21`, the inhibition was 8.17%.
The value for `NS(=O)(=O)c1ccc(CNC(=O)c2ccc(Cl)cc2[N+](=O)[O-])cc1` was 10.6%; that for `CN(C)S(=O)(=O)Oc1ccccc1C(=O)Nc1ccccc1Cl` was -7.26%; that for `COc1cc(C)cc(CN2CCC(Cc3ccccc3)CC2)c1O` was 2.68%.
The value for `O=C(CN1CCc2ccccc2C1)Nc1cccc(S(=O)(=O)N2CCOCC2)c1` was 4.73%.
The value for `CCN(CC)S(=O)(=O)c1cccc(NC(=O)c2ccc(S(=O)(=O)N3CCCC3)cc2)c1` was 11%; that for `O=C1Nc2cc(C(=O)N3CCC(N4CCCCC4)CC3)ccc2S/C1=C\c1ccccc1` was 88.1% (active); that for `CC(C)C(C(=O)NC1CCCCC1)N(CC1CCCO1)C(=O)CNS(=O)(=O)c1ccc(F)cc1` (stereo unspecified) was 10.3%.
As for `O=[N+]([O-])c1ccc(N=NNc2ccc([N+](=O)[O-])cc2)cc1`, the inhibition was -19.3%.
To `CCN(CC(=O)Nc1ccc(OC)cc1)C(=O)CSCc1ccc(C)cc1` belongs -0.141%; to `COc1ccc(C(=O)N[C@H](C(=O)NCc2ccccc2)C(C)C)cc1`, 9.58%.
In the case of `COc1ccc(C(CCNCc2ccccc2F)c2ccc(F)cc2)cc1` (stereo unspecified), the inhibition is -10.4%.
The value for `COc1cc(OC)cc(C(=O)N[C@H](C(=O)NNC(=O)c2ccc(Br)cc2)C(C)C)c1` was 13.3%; that for `COc1ccc(CCN2CC(C(=O)OCC(=O)NCc3ccccc3Cl)CC2=O)cc1OC` (stereo unspecified) was -2.95%.
Take `CC(=O)c1cccc(NC(=O)C2CCN(C(=O)c3ccccc3Cl)CC2)c1`: the inhibition is 28.4%.
The value for `CCN(CC(=O)NCCCN1CCOCC1)S(=O)(=O)c1cc(Cl)ccc1Cl` was 12.6%; that for `COc1ccc2oc(N)nc2c1` was 7.49%; that for `CCC(=C/c1sc2ccc3ccccc3c2[n+]1C)/C=C1\Sc2ccc3ccccc3c2N1C` was 77.8% (active).
`O=C(Nc1ccc2ccccc2c1[N+](=O)[O-])c1ccccc1`: the inhibition was -36.6%.
The value for `CC(=O)c1nc2ccccc2n1Cc1ccccc1` was 3.29%.
The value for `O=C(N/N=C/c1cccc(OCc2ccccc2)c1)c1ccc(Br)o1` was 4.51%; that for `CC(Oc1ccc(-c2ccccc2)c(F)c1)c1ccn(S(=O)(=O)c2cccc3ccccc23)n1` (stereo unspecified) was -2.2%; that for `CC(=NNC(=S)N1CCCCCC1)c1ccccn1` was 58.9%.
To `COc1ccc2c(c1)c(=Cc1ccc(N(C)C)cc1)c1cc(-c3ccccc3)[n+](C)n12` belongs 95.7% (active).
Take `NC(N)=Nc1nc(-c2ccccc2)c2cc(Cl)ccc2n1`: the inhibition is 85.2% (active).
Take `CCOC(=O)N1CCN(S(=O)(=O)c2cc3c(cc2C)NC(=O)CO3)CC1`: the inhibition was 2.83%.
The value for `O=C(Nc1nc2ccc([N+](=O)[O-])cc2s1)c1ccc(S(=O)(=O)N2CCCc3ccccc32)cc1` was 75.6% (active).
On to `CCN(CC)c1ccc(/C=N/NC(=O)c2cnccn2)c(O)c1`, for which the inhibition is 25.3%.
The value for `CC(C)c1ccc(S(=O)(=O)N2CCN(C(=O)CN3C(=O)NC(C)(c4ccccc4)C3=O)CC2)cc1` (stereo unspecified) was -4.8%; that for `COc1cc(SC)ccc1C(=O)Nc1nc(C)cs1` was 88.5% (active).
The value for `CCCCCN(C(=O)NC(=O)Nc1ccccc1C)S(C)(=O)=O` was 4.88%; that for `O=C(O)CCCn1c(=O)c2cccn2c2ccc(F)cc21` was 7.45%; that for `COc1ccc(S(=O)(=O)N2CCOCC2)cc1NC(=O)Cc1coc2cc(C)ccc12` was 5.65%.
`Cc1nnc(N/N=C/c2ccccn2)[nH]c1=O`: the inhibition is 79.6% (active).
The value for `O=C(NN=Cc1ccccc1)c1ccccc1` was -52.5%; that for `Cc1ccc(Cl)cc1N1CCN(C(=O)c2cccc3c(=O)c(C)c(-c4ccccc4)oc23)CC1` was 9.36%; that for `O=c1oc(/C=C/c2ccccc2)nc2ccccc12` was -14.4%.
To `COc1cc2c(cc1OC)CN(C(=O)c1cc(S(=O)(=O)N3CCCCC3)ccc1Cl)CC2` belongs 10.9%; to `COCCn1c(=NC(=O)c2ccccc2[N+](=O)[O-])sc2cc(S(C)(=O)=O)ccc21`, -52%; to `CC(C)CC[n+]1ccn(C2=C([O-])c3ccccc3C(=O)/C2=N\S(=O)(=O)c2ccccc2)c1`, 91.1% (active).
The value for `O=C(Oc1ccc(-c2nc(-c3ccccn3)no2)cc1)c1ccccc1` was 36.6%.
As to `CN(CCc1ccccn1)C(=O)CCC1CCCN(Cc2ccccc2OC(F)F)C1` (stereo unspecified), the inhibition is -12.8%.
In the case of `c1ccc2cc3c(NCCN4CCOCC4)ccnc3cc2c1`, the inhibition was 80.4% (active).
Consider `Cc1ccc(CN(CC(=O)NCC2CCCO2)S(=O)(=O)c2ccc(C)cc2)cc1` (stereo unspecified), for which the inhibition is -1.73%.
Turning to `CC1CCCCC1NC(=O)/C(C#N)=C/C=C/c1ccccc1[N+](=O)[O-]` (stereo unspecified), the inhibition is 87% (active).
Consider `Cc1c(N=Nc2ccc(N(C)C)cc2)c(=O)n(-c2ccccc2)n1C`, for which the inhibition is -25.6%.
With `O=C(CSc1ccccc1F)NC1CCS(=O)(=O)C1` (stereo unspecified), the inhibition was -4.88%.
Consider `Cn1c(=S)sc2ccc3ccccc3c21`, for which the inhibition is 0.517%.
To `CCCOc1ccc(C(=O)C(CCC(CNCC)C(=O)c2ccc(OCCC)cc2)CNCC)cc1` (stereo unspecified) belongs 102% (active).
